Assay results: paper PMC4552634, “A New Set of Chemical Starting Points with Plasmodium falciparum Transmission-Blocking Potential for Antimalarial Drug Discovery” (PLoS ONE, 2015)
Out of some 13,000 compounds screened, about 3,200 (25%) showed an effect of 50% or more. This is one part of the list.

test system: P. falciparum stage V gametocytes; parameters: BacTiter-Glo ATP luminescence viability of purified stage V gametocytes in 384-well plates, per cent inhibition versus DMSO; details: 48 h, 5 µM; inhibitor

Compound | % Inhibition
Clc1cc(Nc2ncnc3cc(C#C[C@H]4CCCN4)sc23)cc2[nH]c(Cc3ccccc3)nc12 [TCMDC-134519] | 58.91%
CN(C)c1ccc(CN2CCC(NC(=O)c3ccc(-c4cccc(Cl)c4)s3)CC2)cc1 [TCMDC-134329] | -64.24%
O=C(Nc1ccc(F)c(C(F)(F)F)c1)N[C@H]1CCN(CCCCCNC(=O)C2CC2c2ccc(Cl)c(Cl)c2)C1 (stereo partly drawn) [TCMDC-136270] | 88.79%
CN(C)c1cccc2c1nc(-c1ccc3c(c1)CCO3)n2CCNCc1ccccc1 [TCMDC-134062] | 5.243%
COc1ccc(-c2c(C(F)(F)F)nn(C)c2NC(=O)Nc2ccc(F)cc2F)cc1 [TCMDC-123775] | 71.46%
COc1cc(Cc2cnc(N)nc2N)cc(OCCCN2C(=O)c3ccccc3C2=O)c1OC [TCMDC-137365] | 18.85%
Cc1cc2c(NC(=O)NC3CCN(CCc4cccc(Cl)c4)CC3)cccc2cn1 [TCMDC-141801] | 1.957%
CN1CCN(c2cc(NC(=O)c3ccc(-c4ccc(C#N)cc4)cc3)ccc2Cl)CC1 [TCMDC-138670] | -41.42%
CCC(C)CN1C(=O)C(c2ccccc2)(c2ccccc2)N=C1N (stereo not drawn) [TCMDC-136799] | -2.713%
CC[C@H](NC(=O)c1c(N)c(-c2sccc2Cl)nc2ccccc12)c1ccccc1 [TCMDC-141650] | 17.42%
CC(C)CCCC(C)(C)NC[C@@H](O)[C@H](Cc1ccccc1)NC(=O)c1cc(NC(C)C)cc(N2CCCCS2(=O)=O)c1F [TCMDC-135540] | 50.35%
O=C(Nc1cccc(-c2nn3ccccc3c2-c2ccnc(Nc3ccc(-c4cc[nH]n4)cc3)n2)c1)c1c(F)cccc1F [TCMDC-135915] | -3.577%
CC(C)(c1ccccc1)c1ccc(O)c(CN2CCOCC2)c1 [TCMDC-124276] | -17.17%
Cc1cc(N)c2cc(NC(=O)CCC(=O)Nc3ccc4nc(C)cc(N)c4c3)ccc2n1 [TCMDC-139503] | 21.97%
C[C@@H](N)C#Cc1cc2c(Nc3ccc(OCc4cccc(F)c4)c(Cl)c3)ncnc2s1 [TCMDC-134655] | 18.43%
CC(=O)Nc1ncc(C(=O)Nc2cccc(-c3ccc(-c4nc5cc(C(F)(F)F)ccc5[nH]4)s3)c2)s1 [TCMDC-136915] | 15.71%
O=C(/C=C/C=C/c1ccccc1)NCCCCCN1CCC(c2c[nH]c3ccccc23)CC1 [TCMDC-139216] | 106.6%
CCOc1cc(Cl)c(C(C)NC(=O)c2cccc(OC)c2)cc1OCC (stereo not drawn) [TCMDC-125450] | 81.4%
CC(=O)Nc1cccc(NC(=O)CSc2ccc(-c3nc4ccccc4[nH]3)cn2)c1 [TCMDC-123529] | 49.75%
O=C(Nc1ccc(Br)cc1)c1cc(Br)ccc1NS(=O)(=O)c1cc(C(F)(F)F)cc(C(F)(F)F)c1 [TCMDC-139753] | -9.383%
CN1CCC(C(=O)Nc2ccc(-c3ccc(-c4nc5cc(C(F)(F)F)ccc5[nH]4)s3)cc2)CC1 [TCMDC-132183] | -1.127%
O=C(CNC(=O)c1ccc(O)cc1)Nc1ccc(-c2cccc(-c3nc4ccc(C(F)(F)F)cc4[nH]3)c2)cc1 [TCMDC-136817] | -15.92%
N#Cc1cccc(C(=O)Nc2ccc(-c3cccc(CN4CCC(O)CC4)c3)cc2)c1 [TCMDC-132670] | -58.6%

Compound | % Inhibition
COc1ccc(Nc2nc(N/N=C/c3cc(Br)ccc3O)nc(Nc3ccc([N+](=O)[O-])cc3)n2)cc1 [TCMDC-124182] | 30.94%
COCCOc1cc(C)c(C2CCN(CCCCNC(=O)c3ccc(NC(=O)c4ccc(Cl)cc4)cc3)CC2)cc1C [TCMDC-138344] | 7.769%
CC(C)CCCC(C)(C)NC[C@@H](O)[C@H](Cc1ccccc1)NC(=O)c1cccc(CCC2CC2)c1 [TCMDC-136602] | 71.1%
COc1ccc(CCNCCCCCCNCCc2ccccc2Cl)cc1OC [TCMDC-131273] | 87.94%
COc1ccc2nccc([C@@H](O)CN3CCC(NCc4ccc5c(n4)NC(=O)CS5)C(F)C3)c2c1 (stereo partly drawn) [TCMDC-141718] | -27.67%
N#Cc1ccccc1N1CCN(C2CCC(NC(=O)c3n[nH]c4cc(C(F)(F)F)ccc34)CC2)CC1 (stereo not drawn) [TCMDC-134100] | -13.75%
CC(Cc1ccc(C(=O)Nc2ccc(CC(C)NCCc3cccc(Cl)c3)cc2)cc1)NCCc1ccc(C(F)(F)F)cc1 (stereo not drawn) [TCMDC-139790] | 137.5%
Brc1cc2c(cc1C=NNc1nc(Nc3ccccc3)nc(Nc3ccccc3)n1)OCO2 [TCMDC-124195] | 14.96%
Cc1[nH]c(C)c(-c2ccc(-c3ccccc3C(F)(F)F)nc2)c(=O)c1Br [TCMDC-135881] | 80.96%
COc1cc(Cc2cnc(N)nc2N)cc(OCC(C)(C)C(=O)O)c1OC [TCMDC-137887] | -9.297%
COc1ccc(CNCCc2cccs2)cc1-c1cccc(S(=O)(=O)NCCN2CCCC2)c1 [TCMDC-132479] | 91.1%
COc1ccc(NC(=O)N2CCc3ccc(OCCN(C(C)C)C(C)C)cc32)cc1C(F)(F)F [TCMDC-140253] | -24.24%
CCCCCSc1cc(O)c(C(CNC)C(C)C)cc1OC (stereo not drawn) [TCMDC-125495] | -82.86%
Clc1ccccc1CNc1noc(-c2sccc2Br)n1 [TCMDC-134189] | -9.305%
c1ccc(COc2ccc(Nc3ncnc4cnc(-c5ccc(CN6CCCCC6)o5)cc34)cc2)cc1 [TCMDC-137775] | -26.66%
Cc1[nH]nc2ccc(-c3cc(OC[C@@H](N)Cc4ccccc4)cnc3-c3cc4ccccc4s3)cc12 [TCMDC-136352] | 16.97%
COc1ccc(Nc2ncc3c(-c4cccc(NC(=O)c5ccc(N)cc5)c4)c[nH]c3n2)cc1OC [TCMDC-135250] | -78.65%
c1cc(CNCCN2CCNCC2)cc(-c2cccc(-c3nc4ccccc4[nH]3)c2)c1 [TCMDC-132859] | 95.66%
COC(=O)c1ccc(CC(C)NCC(O)c2ccc3ccc4ccccc4c3c2)cc1 (stereo not drawn) [TCMDC-131429] | 28.11%
Cc1[nH]c(C)c(-c2ccc(-c3ccc(OC(F)(F)F)cc3)nc2)c(=O)c1Br [TCMDC-136016] | 67.89%
COC(=O)c1ccc(C2OC3(C(=O)c4ccccc4C3=O)C(OC)=C2Cl)cc1C(C)=O (stereo not drawn) [TCMDC-125782] | -9.104%
COC(=O)c1cccc(NC(=O)NC2CCN(c3ccnc(Nc4ccc(OC)cc4)n3)C2)c1 (stereo not drawn) [TCMDC-133618] | -6.04%
COc1ccc(-c2csc(C(=O)NC3CCC(N4CCC(c5ccccc5C)CC4)CC3)c2)cc1 (stereo not drawn) [TCMDC-134109] | 30.06%

Compound | % Inhibition
O=[N+]([O-])c1ccc(Oc2c(Cl)cc(S(=O)(=O)N3CCC(CN4CCC(c5c[nH]c6ccccc56)CC4)CC3)cc2Cl)c(Cl)c1 [TCMDC-140169] | -22.29%
O=C(N[C@@H](Cc1ccccc1)C(=O)NC1CCCCC1)c1ccc(O)c(-c2ccc(Cl)c(Cl)c2)c1 [TCMDC-140824] | 35.45%
O=C(NCCCCCN1CCC(c2ccc(O)cc2)CC1)c1ccc(-c2ccccc2)cc1 [TCMDC-139196] | -56.25%
Oc1ccc(CCNc2nc(N/N=C/c3ccc(Cl)cc3)nc(N3CCNCC3)n2)cc1 [TCMDC-138543] | -10.01%
O=C(N[C@H]1CCN(Cc2ccc(OC3CCN(Cc4ccccc4)CC3)c(Cl)c2)C1)c1ccc(Cl)c(Cl)c1 [TCMDC-140277] | 30.17%
O=C(Nc1ccc(Cn2ncc(N3CCCNCC3)c(Cl)c2=O)cc1)Nc1cc(F)cc(C(F)(F)F)c1 [TCMDC-133317] | -20.94%
Nc1nc(N)c2cc(Cc3ccccc3Cl)cnc2n1 [TCMDC-137918] | -87.91%
CCC(C(C)C)n1ccc2c3c(N)nc(N)nc3ccc21 (stereo not drawn) [TCMDC-137872] | 10.31%
CCOc1cc(Cc2cnc(N)nc2N)cc(OCC)c1OCCCCC(=O)OC [TCMDC-137176] | -10.63%
COc1cccc(NC(=O)Cn2c(C)c(C(=O)C(F)(F)F)c3ccccc32)c1 [TCMDC-123800] | 60.17%
CCCCNc1cc(NCCCC)c2c(n1)[nH]c1ccccc12 [TCMDC-131827] | -13.41%
NC1CCN(Cc2ccc(-c3ccc(-c4nc5ccccc5[nH]4)cc3)cc2)C1.O=C(O)C(F)(F)F (stereo not drawn) [TCMDC-133868] | 102.2%
COC(=O)c1ccc(CC(C)NCC(O)c2cccc(Cl)c2Cl)cc1 (stereo not drawn) [TCMDC-131483] | 20.31%
Oc1ccccc1-c1nc2cccnc2n1CCc1cccc(C(F)(F)F)c1 [TCMDC-135091] | 14.7%
CCc1cc(I)c2c(c1)C(NCCCNc1cc(=O)c3ccccc3[nH]1)CCN2 (stereo not drawn) [TCMDC-140023] | -10.14%
COc1ccccc1-n1c(SCC(=O)c2ccc3c(c2)CC(=O)N3C)nnc1-c1cccs1 [TCMDC-124819] | 56.33%
O=c1cc(NCCC(CNCc2ccoc2)NCc2cc(Br)cc(Br)c2)[nH]c2ccccc12 (stereo not drawn) [TCMDC-140343] | 58.98%
COc1ccccc1C1CCN(C2CCC(NC(=O)/C=C/c3cccc(C(F)(F)F)c3)CC2)CC1 (stereo not drawn) [TCMDC-133555] | -60.89%
Cc1cc(OCCCN2CCC(NS(=O)(=O)c3cccc(Br)c3)C2)c2ccccc2n1 (stereo not drawn) [TCMDC-136283] | -24.53%
CCc1cccc2c(C#N)cn(CC(=O)Nc3ccc(OC)cc3)c12 [TCMDC-123527] | 78.76%
CC(C)(C)c1nn(-c2ccc(Cl)cc2)c2[nH]c(=O)c(CNCc3ccc4c(c3)OCO4)cc12 [TCMDC-136662] | 74.56%
CSC1=NC2(CC(c3cccc(C)c3)c3cc(Cl)c(O)cc3O2)CC(C)(C)N1 (stereo not drawn) [TCMDC-125563] | 19.29%
Cc1ccc(C2CCN(CCCCNC(=O)c3ccc(NC(=O)c4ccc(Cl)cc4)cc3)CC2)c(C)c1 [TCMDC-138354] | 9.967%
